Assay outcomes (PubChem BioAssay)
Vif inh – HIV Vif self-association inhibitors, primary screen, imaging, HEK293T, single point; inhibition, % at 7.49 µM; AID 602346, 2012; HEK293T cells, Vif self-association by quenched fluorescence, 24 h; 340,000 tested, 0.35% active; in the data active = inhibition above about 50%, passing the limit was not always enough; inconclusive = no clear call, values can overlap the other calls; inactive = below about 31%
CaV13 ICDI inh – Disruptors of the CACNA1D IQ motif to Ca2+-dependent inactivation inhibitor domain association, primary screening, Förster resonance energy transfer in intact living …; HEK cells, CFP/YFP FRET ICDI-IQ, plate reader, 10 min; percent FRET-ratio fall versus neutral wells; inhibition, % at 12.3 µM; 340,000 tested, 0.098% active; AID 743397;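 active = mean replicate inhibition of at least 30% and at least 1% of replicates passing that level; inconclusive = only one of the two criteria is met; inactive = neither criterion is met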
ATG4B inh – ATG4B protease inhibitors, primary screen, biochemical, fluorescence, uHTS; Cysteine protease ATG4B (Homo sapiens), Q9Y4P1; ATG4B cleavage of LC3-PLA2, NBD-HPC fluorescence, 1 h; inhibition, % at 8.33 µM; 340,000 tested, 0.51% active; AID 504462, 2011; in the data active = inhibition above about 40%
DSG3 Ab inh – inhibitors of pemphigus antibody binding to DSG3, primary screen, biochemical, bead-based, flow cytometry, scFv-GFP | Desmoglein-3 (Homo sapiens), P32926 | DSG3-coupled beads, scFv-anti-DSG3-GFP binding; stronger effect = lower value | binding (percent of control), % at 10 µM | 310,000 tested, 0.48% active | AID 588358, 2011;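 active = binding more than 3 SD below its plate's average and above zero; inconclusive = below that plate limit but binding exactly zero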;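 also: hits lower antibody fragment binding to DSG3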
N-glyco inh – increase of ERlucT glycosylation luciferase signal, primary screen, N-linked glycosylation inhibitor project, D54 ERlucT cells, luminescence, set 2; D54 ERlucT glycosylation luciferase reporter, 24 h; percent of 100 nM tunicamycin response; reporter increase, % at 12.5 µM; 360,000 tested, 0.23% active;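 active = mean luciferase reporter signal, scaled so untreated is 0 and the glycosylation-blocking control 100, at or above a set limit in every replicate; inconclusive = mean reaches the limit but not every replicate does; inactive = mean below the limit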;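 also: luciferase carries N-glycosylation sites so blocking glycosylation raises the light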
NSD2 inh – NSD2 histone methyltransferase inhibitors, primary screen, biochemical, AlphaScreen, single concentration, set 2; AID 743445, 2014; inhibition, % at 12.5 µM; 310,000 tested, 0.54% active; NSD2 peptide methylation, 120 min; Histone-lysine N-methyltransferase NSD2 (Homo sapiens), O96028; in the data active = inhibition above about 50%
Numbers stand for hits; i = inactive; ? = inconclusive; nt = no result given; + = active, no number. In the library only some 1.9% were active in any assay of this set; here they are far more common.

SMILES	Vif inh	CaV13 ICDI inh	ATG4B inh	DSG3 Ab inh	N-glyco inh	NSD2 inh
CCOC(=O)C1=C(C)NC(C)=C(C(=O)OCC)C1C(=O)OCC(=O)N1c2ccccc2CC1C (stereo not drawn)	i	i	i	i	i	i
CCCCN(CC)CCNC(=O)c1cc2c(=O)[nH]c3ccc(C)cc3c2s1	i	i	i	i	i	i
CC(=O)Nc1ccc(NC(=O)c2ccc(OCc3c(C)noc3C)cc2)cc1	60	i	i	i	i	i
CCc1ccc(/C(C)=N\Nc2ccc([N+](=O)[O-])cc2)cc1	60	i	i	?	i	i
COc1ccc2[nH]c(CN3CCN(C(C)C)C(CCO)C3)c(C)c2c1 (stereo not drawn)	64	i	i	i	i	i
COc1ccc(CCC(=O)Nc2ccc(S(=O)(=O)Nc3ncccn3)cc2)cc1	i	i	i	i	i	i
CCOc1ccc(N2CC(C(=O)Nc3ccncc3)CC2=O)cc1 (stereo not drawn)	i	i	i	54	i	i
CC(C)n1c(SCC(=O)Nc2nc3ccccc3s2)nc2c1c(=O)n(C)c(=O)n2C	nt	nt	i	87	i	i
CCOC(=O)c1c(NC(=O)c2ccccc2C(=O)O)sc2c1CCCC2	i	i	i	68	i	i
Nn1cc(-c2ccccc2)nc1SCC(=O)N1CCN(S(=O)(=O)c2ccccc2)CC1	nt	i	i	nt	i	i
C(=C/c1nccc2c1[nH]c1ccccc12)/c1ccc2c(c1)OCO2	71.8	i	i	i	i	i
COc1cc(C(=O)NC2CCN(C)CC2)ccc1Nc1ncc2c(n1)N(CCc1ccccc1)CCC(=O)N2C	i	i	i	i	62	nt
Cc1nn(-c2ccccc2)c2[nH]c(=O)c(CNc3ccc(N4CCOCC4)cc3)cc12	i	nt	i	76	i	i
CCCNc1nc2ccccc2n2c(C)nnc12	i	i	i	i	40	i
Cc1cc(C(=O)N/N=C/c2c3ccccc3cc3ccccc23)n[nH]1	?	i	i	i	45.3	i
Fc1ccc(C2CCCCN2Cc2nc(CC3CC3)no2)cc1 (stereo not drawn)	i	i	i	i	i	i
Cc1nc(NC(=O)C(C)Oc2cccc(Cl)c2)sc1C(=O)N(C)C (stereo not drawn)	52	i	i	i	i	i
Cc1ccc(Cn2c(=N)c(S(=O)(=O)c3ccc(Br)cc3)cc3c(=O)n4ccccc4nc32)cc1	52.7	nt	i	nt	i	nt
O=c1c2ccccc2nnn1CSc1nnc(Nc2ccccc2)s1	51	i	i	i	i	i
O=C(Nc1cccc(NC(=O)c2ccco2)c1)c1cccc(Br)c1	i	i	i	i	i	nt
N#Cc1ccc(OCC(=O)Nc2ccc3[nH]c(=O)[nH]c3c2)cc1	i	i	i	i	i	i
O=C1NC(=O)C(Cc2ccc(O)cc2)N1 (stereo not drawn)	i	nt	i	i	i	nt
CNNC(=S)NC1CC2CC1C1C=CCC21 (stereo not drawn)	i	41	i	i	i	i
COc1ccccc1CNC(=O)C1CCCN(S(=O)(=O)c2cnc[nH]2)C1 (stereo not drawn)	i	i	i	i	i	nt
Cc1ccc(NC(=O)CSc2nsc(SCC(=O)Nc3ccc(C)cc3C)c2C#N)c(C)c1	i	i	i	i	30	i
SMILES	Vif inh	CaV13 ICDI inh	ATG4B inh	DSG3 Ab inh	N-glyco inh	NSD2 inh
Cc1ccc(-c2csc3ncn(CC(=O)N4CCOCC4)c(=O)c23)cc1	i	nt	i	i	i	i
COc1cccc(-n2c(=O)[nH]cc(C(=O)Nc3ccc(NC(C)=O)cc3)c2=O)c1	i	i	i	i	i	nt
O=C(O)c1cc(-c2ccco2)nc2ccccc12	nt	i	i	i	i	nt
CC(=O)c1ccc(NC(=O)CSc2ccsc2[N+](=O)[O-])cc1	nt	i	i	69	i	i
COc1ccc(Nc2nnc(-c3ccc(O)cc3)c3ccccc23)cc1	i	i	i	i	i	i
COc1ccc(-n2ncc3c2CC(C)(C)CC3NC(=O)c2ccnn2C)cc1 (stereo not drawn)	i	i	i	i	i	i
COc1ccccc1C(=O)NCCC(=O)N1CCN(c2ccccc2Cl)CC1	i	i	i	i	i	i
N=c1c(C(=O)NCC2CCCO2)cc2c(=O)n3ccccc3nc2n1Cc1ccc(Cl)cc1 (stereo not drawn)	i	94	i	i	i	i
O=C1/C(=C/c2ccc(N3CCOCC3)o2)SC(=Nc2ccccc2)N1CCc1c[nH]c2ccccc12	nt	nt	i	i	i	nt
N#CC1=C(N)Oc2cc(N)ccc2C1c1ccc(F)cc1F (stereo not drawn)	i	+	i	i	i	i
Cc1c(NC2=CC(=O)CC(C)(C)C2)c(=O)n(-c2ccccc2)n1C	i	i	i	i	i	i
O=C(CCl)Nc1cn(-c2ccccc2)nc1-c1ccc(F)cc1	i	i	i	i	52	i
COc1ccc(F)cc1C1=CC(=O)C[C@H](c2ccc3c(c2)OCO3)C1	i	i	i	i	30.3	nt
O=C(N/N=C/c1ccsc1)c1cc(-c2ccncc2)nc2ccccc12	?	i	i	i	i	i
COc1ccc(-c2cc(C(=O)NCC(c3ccccc3)N(C)C)c3ccccc3n2)cc1OC (stereo not drawn)	i	i	i	i	30	i
NC(c1csc(Nc2ccc(C(=O)c3ccccc3)cc2)n1)C1CCCCC1 (stereo not drawn)	64.5	i	nt	nt	i	i
CCCOc1ccc(N)cc1N	i	i	i	i	i	68
O=C(C1CCN(CC2CC=CCC2)CC1)N(CCc1ccccc1)Cc1ccccc1 (stereo not drawn)	i	i	i	i	i	i
C/C(=N\Nc1ccc([N+](=O)[O-])cc1)c1ccc(N)cc1	i	i	i	i	i	i
COc1ccc(OC)c(C=NNC(=O)NN=Cc2cc(OC)ccc2OC)c1	i	i	nt	i	i	i
C/C(=C\C(=O)OCC(=O)NCc1ccccc1)C(=O)OCC(=O)NCc1ccccc1	i	i	i	76	i	i
O=[N+]([O-])c1ccc2cn[nH]c2c1	i	i	i	43	i	nt
C=C(C)CSc1nc2ncc(Cl)cc2[nH]1	69	i	i	i	i	i
CNC(=O)CSc1nc2cc(S(=O)(=O)Nc3ccc(OC)cc3)ccc2o1	i	i	i	-4.7	i	nt
O=C(C=Cc1ccccn1)c1ccccc1	70	i	i	i	i	i
